Columns and labels:
Test in all cases: SPOT peptide array binding signal intensity (averaged, normalized) (arbitrary units (background-subtracted, floor 0; scale differs between SH3 domains)); higher = stronger binding of the SH3 domain to the peptide
ScBbc1 = target: ScBbc1
Method in brief: (§1)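 Cellulose membranes carried synthetic 15-mer peptides with cysteines swapped for serines. These were incubated overnight at 4°C with 10 μg/ml of GST-fused SH3 domains from four yeast species in TBS-based blocking buffer. Binding signal, detected with anti-GST antibody and quantified in Genespotter, is the normalized, background-subtracted spot intensity averaged over replicates, in arbitrary units specific to each domain.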

ScBem1-D1 = target: ScBem1-D1
Method in brief: as §1

ScBzz1-D1 = target: ScBzz1-D1
Method in brief: as §1

ScBzz1-D2 = target: ScBzz1-D2
Method in brief: as §1

ScCyk3 = target: ScCyk3
Method in brief: as §1

ScFus1 = target: ScFus1
Method in brief: as §1

ScHof1 = target: ScHof1
Method in brief: as §1

ScHse1 = target: ScHse1
Method in brief: as §1

ScLsb1 = target: ScLsb1
Method in brief: as §1

ScLsb2 = target: ScLsb2
Method in brief: as §1

ScLsb3 = target: ScLsb3
Method in brief: as §1

ScLsb4 = target: ScLsb4
Method in brief: as §1

ScMyo3 = target: ScMyo3
Method in brief: as §1

ScMyo5 = target: ScMyo5
Method in brief: as §1

ScNbp2 = target: ScNbp2
Method in brief: as §1

ScPex13 = target: ScPex13
Method in brief: as §1

ScRvs167 = target: ScRvs167
Method in brief: as §1

ScSho1 = target: ScSho1
Method in brief: as §1

ScSla1-D1-D2 = target: ScSla1-D1-D2
Method in brief: as §1

ScSla1-D3 = target: ScSla1-D3
Method in brief: as §1

SpAbp1-D1 = target: SpAbp1-D1
Method in brief: as §1

SpBbc1 = target: SpBbc1
Method in brief: as §1

SpBzz1-D1 = target: SpBzz1-D1
Method in brief: as §1

SpBzz1-D2 = target: SpBzz1-D2
Method in brief: as §1

SpCyk3 = target: SpCyk3
Method in brief: as §1

SpHof1 = target: SpHof1
Method in brief: as §1

SpHof1-2 = target: SpHof1-2
Method in brief: as §1

SpHof1-3 = target: SpHof1-3
Method in brief: as §1

SpHse1 = target: SpHse1
Method in brief: as §1

SpLsb1 = target: SpLsb1
Method in brief: as §1

SpLsb4 = target: SpLsb4
Method in brief: as §1

SpMyo1 = target: SpMyo1
Method in brief: as §1

SpNbp2 = target: SpNbp2
Method in brief: as §1

SpPex13 = target: SpPex13
Method in brief: as §1

SpRvs167 = target: SpRvs167
Method in brief: as §1

SpSla1-D1-D2 = target: SpSla1-D1-D2
Method in brief: as §1

SpSla1-D3 = target: SpSla1-D3
Method in brief: as §1

B1: unnamed (peptide)
chain: RTRRRPPPPPIPSTQ
ScBbc1
  SPOT peptide array binding signal intensity: 511
ScBem1-D1
  SPOT peptide array binding signal intensity: 13.5
ScBzz1-D1
  SPOT peptide array binding signal intensity: 1990
ScBzz1-D2
  SPOT peptide array binding signal intensity: 258
ScCyk3
  SPOT peptide array binding signal intensity: 19
ScFus1
  SPOT peptide array binding signal intensity: 40.5
ScHof1
  SPOT peptide array binding signal intensity: 2
ScHse1
  SPOT peptide array binding signal intensity: 473
ScLsb1
  SPOT peptide array binding signal intensity: 492
ScLsb2
  SPOT peptide array binding signal intensity: 559
ScLsb3
  SPOT peptide array binding signal intensity: 2080
ScLsb4
  SPOT peptide array binding signal intensity: 258
ScMyo3
  SPOT peptide array binding signal intensity: 940
ScMyo5
  SPOT peptide array binding signal intensity: 1490
ScNbp2
  SPOT peptide array binding signal intensity: 3190
ScPex13
  SPOT peptide array binding signal intensity: 318
ScRvs167
  SPOT peptide array binding signal intensity: 1430
ScSho1
  SPOT peptide array binding signal intensity: 894
ScSla1-D1-D2
  SPOT peptide array binding signal intensity: 3110
ScSla1-D3
  SPOT peptide array binding signal intensity: 883
SpAbp1-D1
  SPOT peptide array binding signal intensity: 505
SpBbc1
  SPOT peptide array binding signal intensity: 85.8
SpBzz1-D1
  SPOT peptide array binding signal intensity: 4250
SpBzz1-D2
  SPOT peptide array binding signal intensity: 1520
SpCyk3
  SPOT peptide array binding signal intensity: 1
SpHof1
  SPOT peptide array binding signal intensity: 361
SpHof1-2
  SPOT peptide array binding signal intensity: 53.5
SpHof1-3
  SPOT peptide array binding signal intensity: 340
SpHse1
  SPOT peptide array binding signal intensity: 72.2
SpLsb1
  SPOT peptide array binding signal intensity: 370
SpLsb4
  SPOT peptide array binding signal intensity: 1730
SpMyo1
  SPOT peptide array binding signal intensity: 800
SpNbp2
  SPOT peptide array binding signal intensity: 29.5
SpPex13
  SPOT peptide array binding signal intensity: 26.5
SpRvs167
  SPOT peptide array binding signal intensity: 1250
SpSla1-D1-D2
  SPOT peptide array binding signal intensity: 907
SpSla1-D3
  SPOT peptide array binding signal intensity: 2.5
